# In PubChem BioAssay:
# What was measured:
# Experiment in all cases: inhibition of PEG-3 promoter-driven reporter – cell-based, HeLa, luciferase, CREF/GAPDH counter-screen panel, dose response (AID 624167)
# PEG-3 [1] = target: PEG-3 (UniProt Q6IN02); details: CREF/GAPDH counter-screens; HeLa PEG-Prom luciferase reporter, overnight, run 1, dose range 1, at 100 µM (top of the series) unless noted
# PEG-3 [2] = target: PEG-3 (UniProt Q6IN02); details: CREF/GAPDH counter-screens; HeLa PEG-Prom luciferase reporter, overnight, run 2, dose range 1, at 100 µM (top of the series) unless noted
# Rat fibroblasts (CREF) [3] = details: CREF/GAPDH counter-screens; run 1, dose range 1, at 100 µM (top of the series)
# Rat fibroblasts (CREF) [4] = details: CREF/GAPDH counter-screens; run 2, dose range 1, at 100 µM (top of the series)
# Chain of PEG-3 (Q6IN02 whole entry, looked up): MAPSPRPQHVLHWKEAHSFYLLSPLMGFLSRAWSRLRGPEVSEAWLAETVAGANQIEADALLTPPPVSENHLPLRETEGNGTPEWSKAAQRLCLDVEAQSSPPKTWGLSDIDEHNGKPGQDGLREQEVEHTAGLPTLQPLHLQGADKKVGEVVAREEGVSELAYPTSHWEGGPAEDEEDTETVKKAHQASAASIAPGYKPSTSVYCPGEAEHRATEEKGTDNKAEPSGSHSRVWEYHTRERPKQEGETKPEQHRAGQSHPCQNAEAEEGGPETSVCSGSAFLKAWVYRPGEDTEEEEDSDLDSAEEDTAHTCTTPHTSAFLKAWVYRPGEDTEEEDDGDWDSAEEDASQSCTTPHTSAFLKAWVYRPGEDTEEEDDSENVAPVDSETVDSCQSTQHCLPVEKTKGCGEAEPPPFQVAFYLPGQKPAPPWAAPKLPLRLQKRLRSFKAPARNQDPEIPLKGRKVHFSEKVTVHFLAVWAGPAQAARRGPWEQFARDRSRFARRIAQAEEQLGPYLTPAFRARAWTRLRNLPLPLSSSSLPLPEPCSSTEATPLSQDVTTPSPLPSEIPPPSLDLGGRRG
structure (smiles),measurement,setting,value
O=c1cnnc(N/N=C/c2ccccn2)[nH]1,inhibition,PEG-3 [1],66.3%
same,inhibition,PEG-3 [2],58.7%
same,inhibition,Rat fibroblasts (CREF) [3],49.4%
same,inhibition,Rat fibroblasts (CREF) [4],51.1%
CS(=O)(=O)c1ccc(-c2sc3ccccc3c2C#CCCO)cc1,inhibition,PEG-3 [1],96%
same,inhibition,PEG-3 [2],97.9%
same,inhibition,Rat fibroblasts (CREF) [3],95.2%
same,inhibition,Rat fibroblasts (CREF) [4],95.7%
Cc1oc(-c2ccc3c(c2)OCCO3)cc1C(=O)O,inhibition,PEG-3 [1],101%
same,inhibition,PEG-3 [2],99.2%
same,inhibition,Rat fibroblasts (CREF) [3],84.4%
same,inhibition,Rat fibroblasts (CREF) [4],81.3%
S=C(NN=C(c1ccccc1)c1ccccn1)N(Cc1ccccn1)Cc1ccccn1,inhibition,PEG-3 [1],102%
same,inhibition,PEG-3 [2],102%
same,inhibition,Rat fibroblasts (CREF) [3],97.9%
same,inhibition,Rat fibroblasts (CREF) [4],98%
Cc1ccc(C(=O)CN2C(=O)c3ccccc3S2(=O)=O)cc1,inhibition,PEG-3 [1],93.5%
same,inhibition,PEG-3 [2],92.4%
same,inhibition,Rat fibroblasts (CREF) [3],87.2%
same,inhibition,Rat fibroblasts (CREF) [4],87.5%
COc1ccc2c(c1)sc1nc(-c3ccccc3)cn12,inhibition,PEG-3 [1],100%
same,inhibition,PEG-3 [2],97.3%
same,inhibition,Rat fibroblasts (CREF) [3],98.8%
same,inhibition,Rat fibroblasts (CREF) [4],98.5%
COc1ccc(C(=O)Nc2nc3ccccc3s2)c(OC)c1,inhibition,PEG-3 [1],101%
same,inhibition,PEG-3 [2],98.8%
same,inhibition,Rat fibroblasts (CREF) [3],97.3%
same,inhibition,Rat fibroblasts (CREF) [4],97.7%
O=C(OCC(F)(F)F)c1cccc(COc2ccc3ccccc3c2)c1,inhibition,PEG-3 [1],96.5%
same,inhibition,PEG-3 [2],92.4%
same,inhibition,Rat fibroblasts (CREF) [3],86.6%
same,inhibition,Rat fibroblasts (CREF) [4],85.7%
N=c1n(CC(=O)c2ccc([N+](=O)[O-])cc2)c2ccccc2n1Cc1ccc(Cl)cc1,inhibition,PEG-3 [1],99.6%
same,inhibition,PEG-3 [2],101%
same,inhibition,Rat fibroblasts (CREF) [3],99.2%
same,inhibition,Rat fibroblasts (CREF) [4],99.4%
Cc1cc(C(=O)CN2C(=O)c3ccccc3S2(=O)=O)c(C)n1-c1ccccc1,inhibition,PEG-3 [1],98.9%
same,inhibition,PEG-3 [2],98%
same,inhibition,Rat fibroblasts (CREF) [3],90.6%
same,inhibition,Rat fibroblasts (CREF) [4],89.8%
CCC(=O)NC(c1cccs1)c1cc(Cl)c2cccnc2c1O (configuration not stated),inhibition,PEG-3 [1],100%
same,inhibition,PEG-3 [2],99.5%
same,inhibition,Rat fibroblasts (CREF) [3],38.2%
same,inhibition,Rat fibroblasts (CREF) [4],97.6%
CCOc1ccc(OCc2cccc(C(=O)O)c2)cc1,inhibition,PEG-3 [1],91.5%
same,inhibition,PEG-3 [2],91.5%
same,inhibition,Rat fibroblasts (CREF) [3],96.6%
same,inhibition,Rat fibroblasts (CREF) [4],97.5%
COc1cc(/C=C2\SC(=Nc3ccccc3OC)NC2=O)ccc1O,inhibition,PEG-3 [1],-37%
same,inhibition,PEG-3 [2],"89.3% [run 2, dose range 1, at 25 µM]"
same,inhibition,Rat fibroblasts (CREF) [3],-38.3%
same,inhibition,Rat fibroblasts (CREF) [4],-20.9%
